The list is not random: actives were taken first. Their share in the collection is about 7.9%.
HCMV antiviral – human cytomegalovirus inhibition. HFF cells, HCMV-luciferase reporter, 72 h; hits give low values. activity change, negative = inhibition, % at 57.5 µM. 410,000 tested, 4.5% active. AID 1259415; in the data active = activity change below about -60%; inconclusive = no clear call, values can overlap the other calls; inactive = above about -39%
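HFF cells seeded 16 h at 37C, treated with compounds, infected with luciferase-reporter HCMV at MOI 1 PFU/cell; luciferase read at 72 h post infection, normalized to buffer-only and Salinomycin controls.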
Marburg entry inh – Marburg virus entry inhibition; Potency, µM (doses to about 37.8 µM), inactives show at the highest dose activity change, negative = inhibition, actives largely listed as inhibitors; Marburg virus pseudotyped entry inhibition, cell reporter; AID 540276; 300,000 tested, 1.8% active; calls by dose curve; tested in HEK293 cells; note: potency is the fitted concentration of half-maximal effect
FMDV inh – foot and mouth disease virus antiviral activity | AID 1159524 | FMDV antiviral cell-based qHTS | Potency, µM (highest dose often 57.9 µM), inactives show at the highest dose activity change, negative = inhibition, hits mostly inhibitors | 410,000 tested, 1.2% active; calls by dose curve; tested in HEK293T cells; note: read-out not given here; potency is the fitted concentration of half-maximal effect; nearly all actives have a fitted effect of over 45% in size
HCV inh – inhibitors of hepatitis C virus infection. Huh7.5.1 HCVcc-Cre infection, luciferase reporter, 44 h. Potency, µM (top dose mostly 41.8 µM), for inactives: at the top dose activity change, negative = inhibition, most hits filed as inhibitors. 340,000 tested, 3.4% active; active = well fitted inhibition curve with a large enough effect; inconclusive = small, poorly fitted or top-dose-only effect, or another doubt; inactive = no such curve, though single readings can be large or run the other way; note: potency is the fitted concentration of half-maximal effect
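Antiviral activity was scored by luciferase reporter output from cells infected with HCVcc-Cre (~0.5 moi) in presence of compound, 44 h infection period, cells seeded 1,000/well 4 h prior.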
LASV entry inh – Lassa virus entry inhibition. Lassa virus pseudotype entry inhibition, cell reporter. Potency, µM (highest dose often 37.9 µM), inactives show top-dose activity change, negative = inhibition, usual class: inhibitors. 300,000 tested, 1.2% active; calls by dose curve; tested in HEK293 cells; note: potency is the fitted concentration of half-maximal effect; nearly all actives have a fitted effect of over 50% in size
Numbers without * were called inactive; ? = inconclusive; . = no result given; ! = a repeat was not active; [ ] = another dose, or the depositor's remark. % is set by controls: 0 for no effect and ±100 for the full control effect.

SMILES	HCMV antiviral	Marburg entry inh	FMDV inh	HCV inh	LASV entry inh
Cc1cccc(C)c1NS(=O)(=O)c1cc2c3c(c1)CC(=O)N3CCC2	-65.4*	.	-0.3%	-10.8%	.
C[C@H](CO)N1C[C@H](C)[C@@H](CN(C)S(=O)(=O)c2cccs2)Oc2c(NC(=O)Cc3ccccc3)cccc2C1=O	-0.9	.	15.7%	?	.
CC(=O)Nc1nnc(SCC(=O)c2ccc3c(c2)Cc2ccccc2-3)s1	-37.1	?	10.5%	0.6%	?
N[C@H]1CC[C@@]23CCCN2C(=O)CCC[C@H]3[C@H]1Cc1ccccc1	15.2	.	.	.	.
CCOc1cc(Cl)c(S(=O)(=O)n2cc(C)nc2CC)cc1Cl	?	-19.5%[46.1 µM]	?	.	?
CCn1c2ccccc2c2cc(NS(=O)(=O)c3ccc(C)cc3)ccc21	-60.5*	?	12.0%	?	?
CC(Oc1ccc(Cl)cc1Cl)C(=O)NNC(=O)c1cccnc1 (configuration not stated)	-21.2	.	-0.2%	14.0%	.
CNCCCN1c2ccccc2CCc2ccccc21	-17.1	1.26µM*	-6.9%	?	-11.6%
COc1ccc(C)cc1NC(=O)CSc1nnc(-c2ccc(C)cc2)o1	122.7	.	-29.2%	-17.3%	.
O=S1(=O)[C@H]2C[C@H](CO)O[C@@]2(CO)CN1Cc1ccc(-c2cccc(Cl)c2)cc1	4.7	1.7%	-33.7%	?	.
COc1cc(/C=N/NC(=O)COc2cccc(F)c2)ccc1OS(=O)(=O)c1ccc(C)cc1	?	?	0.0%	?	?
Cc1ccccc1C1=NOC2CN(C(=O)COc3ccccc3)CC12 (configuration not stated)	-22.7	.	.	.	.
COc1ccc(/C=N/NC(=O)c2nc(Cl)c(Cl)c(N)c2Cl)cc1COc1ccccc1F	14.1	?	-29.2%	?	-21.5%
c1ccc(Cn2c(-c3ccccc3)c[n+]3c2SCCC3)cc1	?	?	-12.7%	2.51µM*	?
COC(=O)C1(O)CC(c2ccccc2)C(C(=O)c2ccc(Cl)cc2)N1c1ccccc1 (configuration not stated)	-77.2*	.	.	.	.
Cc1ccc(-n2c3nc(=O)[nH]c(=O)c-3cc3cc([N+](=O)[O-])ccc32)cc1	-23.0	?	31.6µM*	30.6%	?
COc1ccc(S(=O)(=O)NC(C(=O)NCCc2ccccn2)C(C)C)cc1 (configuration not stated)	-66.5*	7.1%	-4.4%	20.9%	29.9%
CCC(C)C1NC(=O)C(NC(=O)C(CC(C)C)N(C)C(=O)C2CCCN2C(=O)C(C)O)C(C)OC(=O)C(Cc2ccc(OC)cc2)N(C)C(=O)C2CCCN2C(=O)C(CC(C)C)NC(=O)[C@H](C)C(=O)[C@H](C(C)C)OC(=O)CC1O (some centres not stated)	-97.3*	?	?	?	?
CC(=O)c1cccc(NC(=O)c2ccc3c(c2)CCN3S(=O)(=O)c2ccccc2)c1	-23.3	-25.4%[46.1 µM]	?	3.0%	?
CC(=O)Nc1ccc(C(=O)N2CCCC(c3cc(C(=O)Nc4ccccc4Cl)no3)C2)cc1 (configuration not stated)	-18.3	.	0.0%	.	.
Nc1nc2c([nH]c(=O)n2C2OC(CO)C(O)C2O)c(=O)[nH]1 (configuration not stated)	.	.	4.9%	.	.
COC(=O)C1=Nc2ccccc2/C1=C\c1c(O)n(-c2ccc(OC)cc2)c(=O)[nH]c1=O	14.2	-17.8%	-18.5%	-18.7%	-1.5%
CCC(=O)OC1=C(C(C)=O)N(Cc2ccccc2)S(=O)(=O)c2ccccc21	8.2	?	-18.3%	.	-20.8%[46.1 µM]
CN1CCN(S(=O)(=O)c2ccc3ccccc3c2)CC1	8.9	.	-6.0%	13.7%	.
CC1CNCCN1S(=O)(=O)c1cccc2cnccc12 (configuration not stated)	-64.3*!	?	?	?	?
SMILES	HCMV antiviral	Marburg entry inh	FMDV inh	HCV inh	LASV entry inh
CC1CCN(S(=O)(=O)c2cc(C(=O)NCc3ccccc3)n(C)c2)CC1	-80.9*	.	-13.4%	.	2.8%[46.1 µM]
CC1C(=NO)C(C)C(c2ccccc2)NC1c1ccccc1 (configuration not stated)	-36.5	-19.6%	-10.2%	12.0%	-10.2%
Cc1ccc(CSc2nc3ccncc3[nH]2)cc1	97.5	.	10µM*	-6.8%	.
N/C(=N\OC(=O)c1ccccc1Cl)c1ccccn1	25.1	?	-89.4%	21.2%	2.06µM*
CCN(CC)c1ccc(-c2nnc(SCC(=O)Nc3ccccc3C#N)n2-c2ccccc2)cc1	-18.5	?	?	?	11.2µM*
Cc1ccc(NC(=O)c2ccc(N(Cc3ccccc3)S(C)(=O)=O)cc2)cc1	20.6	.	4.8%	.	?
COc1ccc(CCC(C)N2CCC(Oc3ccc(C(=O)N4CCCC4)cc3)CC2)cc1 (configuration not stated)	-8.2	?	15.2%	?	-29.9%
COc1ccccc1/C=C/C1(C(=O)NC2CCCC2)CC(=O)N1c1ccc(F)cc1 (configuration not stated)	-82.9*	5.8µM*	?	?	14.6µM*
Cc1ccccc1CN1CCN2C(C(=O)NCC3CCOCC3)=COC2=NC1=O	-0.3	.	.	.	.
CCC(=O)N1CCc2cc(CNC(=O)C(CC)c3ccccc3)ccc21 (configuration not stated)	-6.1	.	-1.0%	.	5.6%[46.1 µM]
O=C(NCc1ccccc1Br)c1cnc2sc(N3CCCCCC3)nn2c1=O	?	.	?	.	-1.6%[46.1 µM]
Cc1cccc(NC(=S)NNC(=O)c2ccc(O)cc2O)c1C	-98.3*	?	15.0%	17.5%	4.6%[46.1 µM]
CN(C)CCN(C(=O)c1ccc2ccccc2c1)c1nc2cc3c(cc2s1)OCCO3	97.1	?	13.1%	.	-29.5%
Oc1ccc(/C=N/n2c3ccccc3c3ccccc32)cc1	2.2	-4.3%	-21.8%	10µM*	-11.4%
CN(c1ccccc1)S(=O)(=O)c1cccc(NC(=O)c2ccc3ncsc3c2)c1	0.0	?	35.5µM*	11.2µM*	?
O=C(O)CCn1ccc2cc(S(=O)(=O)N3CCCCC3)ccc21	-3.7	?	-10.7%	.	15.6%[46.1 µM]
COc1ccc(/C=N/Nc2cc(C)nc(-n3nc(C)cc3C)n2)cc1	-98.6*	16.4µM*	31.6µM*	?	?
COc1ccc(C2c3ccc4ccccc4c3Oc3ncn(CCCN(C)C)c(=N)c32)cc1 (configuration not stated)	-63.8*	1.78µM*	0.9%	?	?
CC1=C(C(=O)N(C)C)CC(CC(=O)NCc2cccs2)C(=O)N1Cc1ccc(F)cc1 (configuration not stated)	8.6	.	-12.2%	.	.
CCN(c1ccc(OC)cc1)S(=O)(=O)c1cc(-c2cc(C)no2)ccc1C(C)C	0.0	.	-12.7%	12.6µM*	.
CCc1noc(C)c1C(=O)Nc1nc(-c2ccc(NC(C)=O)cc2)cs1	-33.8	?	22.4µM*	10µM*	?
CCCCCN(C(=O)CCC(=O)OCC(=O)N1CCCCC1C)c1c(N)n(CCCC)c(=O)[nH]c1=O (configuration not stated)	47.0	8.2%	-1.7%	4.9%	-2.2%
CSC1=C(C#N)[C@H](c2ccc(C)s2)CC(=O)N1	.	-0.4%	.	.	.
CCC(CO)Oc1cc(NC(=O)c2cccc([N+](=O)[O-])c2)c2ncn(C(C)C)c2c1 (configuration not stated)	-12.7	.	-22.5%	2.82µM*	.
Cc1nc(C(F)(F)F)ccc1C(=O)N1CCC1(C)C(=O)NS(=O)(=O)c1ccc(C(C)(C)C)cc1 (configuration not stated)	-81.2*	.	-16.4%	.	.

Screening data from PubChem BioAssay.
